# MITF act = increases MITF-driven TRPM1 promoter luciferase signal | SK-MEL-5 TRPM1-promoter luciferase, 24 h; % of positive control, neutral wells = 0 | activation, % at 12.5 µM | 0.75% of 300,000 active;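 active = mean activation of at least 80% with every replicate also reaching 80%; inconclusive = mean reaches 80% but some replicate falls short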;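 note: 0% = neutral control wells and 100% = parthenolide positive control wells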
# CFTR F508del cor = correctors of CFTR F508del function in bronchial epithelial cells; CFBE cells, YFP halide quenching; stimulated with forskolin plus potentiator P3; % fluorescence drop versus neutral controls; activity (quench increase), % at 7.58 µM; 0.36% of 350,000 active; AID 720511;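 active = mean added fluorescence quench of at least 8% versus neutral control, with both replicates also reaching 8%; inconclusive = only one of the mean or replicate conditions met; inactive = mean below 8% and not both replicates reaching 8%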;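 note: cells transiently co-express mutant CFTR-F508del with the halide-sensitive YFP; corrector assay measuring rescue of mutant channel to the surface after 24 h compound exposure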
# GSIS activator = primary screen for activators of insulin secretion dependent on glucose, INS-1E cells, GLuc reporter luminescence. INS-1E GLuc reporter insulin secretion, 2-3 h. activation, % at 16.6 µM. 0.61% of 370,000 active. AID 743287;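 active = lowest replicate activation of at least 40%, so every replicate reaches that level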;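 note: 0% = median of neutral control wells and 100% = median of IBMX positive control wells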
# Wnt bcat act = activates Wnt/beta-catenin signaling in a reporter cell assay; AID 743398; activation, % at 9.35 µM; activator, plate reader; 1.2% of 300,000 active; in the data active = activation above about 30%, passing the limit was not always enough; inconclusive = no clear call, values can overlap the other calls;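 note: 0% = neutral control wells and 100% = positive control wells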
# HIV Env fusion = HIV envelope-mediated fusion inhibition; inhibition, % at 12.3 µM; 1.1% of 360,000 active; HeLa-JRFL Env/CEM21 cell fusion, luciferase;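 active = mean replicate inhibition score of at least 50 and every replicate individually at or above 50; inconclusive = only one of the two criteria met; inactive = mean below 50 and not all replicates reaching 50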;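 note: 0% = plate neutral controls and 100% = maraviroc near 300 nM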
# The depositor's hits bear a star; i = inactive; ? = inconclusive; · = not tested or not shown; [ ] = remark or other dose. In the library only some 2.7% were active in any assay of this set; here they are far more common.
SMILES,MITF act,CFTR F508del cor,GSIS activator,Wnt bcat act,HIV Env fusion
CS(=O)(=O)N1CCC(Oc2ccccc2C(=O)NC2CCOC2)CC1 (stereo not given),3,6,·,0,6
COc1ccc(-c2cc3onc(-c4c(Cl)cccc4Cl)c3c(=O)n2C)cc1,20,0,-4,6,-37
O=C(CSc1ccc(Cl)cc1)Nc1ccc(-c2nc3ccccc3[nH]2)cc1,4,·,106*,·,28
Cc1cc(/C=N/n2cnnc2)c(C)n1-c1ccc(OCc2ccc(F)cc2)cc1,-25,·,·,1,66*
CC(=O)c1cccc(NC(=O)c2ccc(-c3ccccc3[N+](=O)[O-])o2)c1,26,·,-16,109*,-97
C[C@H](CO)N1C[C@H](C)[C@H](CN(C)C(=O)Nc2cccc3ccccc23)Oc2c(NC(=O)Nc3ccc4c(c3)OCO4)cccc2C1=O,·,4,-13,·,-62[16.7 µM]
COc1cc2sc3ccc(C#Cc4ccccn4)cc3c(=O)c2cc1OC,25,1,1,14,56*
Cc1cccc(NC(=O)/C(C#N)=C/c2ccc(Cl)cc2)n1,-1,4,-26,1,-9
O=C(Cc1ccccc1)N1C[C@@H]2[C@H](c3ccccc31)[C@H](CO)N2C(=O)C1CC1,·,2,3,·,·
Cc1[nH]nc2ncc(C(=O)c3ccccc3O)cc12,·,·,·,-14,64*
COc1ccc(N2C(=S)NC3N2C(=S)NC3(C)c2ccccc2)cc1 (stereo not given),34,4,5,65*,-14
NNC(=O)c1[nH]c2ccc(Br)cc2c1-c1ccccc1,12,8,10,-1,-25
Cc1noc(C)c1NC(=O)N(C)C[C@H]1Oc2ccc(N(C)C)cc2CC(=O)N([C@H](C)CO)C[C@@H]1C,·,2,4,·,-9[16.7 µM]
CO[C@H](CN(C)S(=O)(=O)c1ccc(C)cc1)[C@H](C)CN([C@H](C)CO)S(=O)(=O)c1cccc(Cl)c1,·,3,-26,·,·
Cc1ccc(C2=N/C(=C\N3CCCCC3)C(=O)O2)cc1,?,·,·,63*,-113
CC(C)(C)c1ccc(SCCc2ccccn2)cc1,102*,0,1,61*,-73
S=C(Nc1ccccc1)Nc1ccc(OCc2ccc(Cl)cc2Cl)cc1,·,·,·,·,103*
Cc1ccc(Cn2nnnc2CN2CCC(c3nc4ccc(Cl)cc4[nH]3)CC2)cc1,-7,·,·,·,75*
Fc1cc(Cl)c(OCc2noc(-c3ccsc3)n2)c(Cl)c1,90*,3,·,0,-15
CCC/C=N/Nc1nc2ccccc2s1,80,-2,0,75*,-10
C[C@@H]1CN([C@H](C)CO)S(=O)(=O)c2ccc(-c3cccnc3)cc2O[C@H]1CN(C)CC1CC1,·,-2,1,·,0[16.7 µM]
O=C(Nc1ccc(F)c(Cl)c1)c1csc([C@H]2C[C@H](O)[C@@H](CO)O2)n1,·,0,-7,40*,-49
Cc1nc(-c2ccccc2)nc2[nH]c(=O)n(-c3ccccc3)c(=O)c12,·,·,·,?,-24
CCCCCn1c(=O)[nH]c2cc(C(=O)NCc3ccc4c(c3)OCO4)ccc2c1=O,-1,·,·,-9,-5
O=C(C[C@@H]1C=C[C@@H](NC(=O)c2ccccc2)[C@H](CO)O1)NCc1ccc(Oc2ccccc2)cc1,·,-2,10,·,57*[16.7 µM]
SMILES,MITF act,CFTR F508del cor,GSIS activator,Wnt bcat act,HIV Env fusion
COC(=O)[C@H]1[C@H](CO)[C@H]2Cn3c(ccc(-c4cccc(F)c4)c3=O)[C@H]2N1CC1CC1,·,2,1,·,·
Cc1cc(-c2ccc3c(c2)COc2c4ccccc4nn2-3)on1,64,1,4,45*,-277
CCOc1ccc(NC(=O)CCCc2cc(-c3ccc(OCC)cc3)on2)cc1,·,·,18,-4,20
COc1ccc(NC(=O)N(C)C[C@H]2OCCCC[C@H](C)Oc3ccc(NS(=O)(=O)c4c(C)noc4C)cc3C(=O)N([C@H](C)CO)C[C@@H]2C)cc1,·,-3,0,·,-22[16.7 µM]
O=C(CCSc1ccccn1)Nc1ccc(Br)cc1,58,-2,-32,62*,·
Cc1ccc(/C=C/C(=O)Nc2cc(C)on2)cc1,75,·,·,35*,-123
O=C(/C=C\c1ccccc1)Nc1nccs1,34,·,10,39*,-226
COCC(=O)N1CC2(CCN(Cc3ccc(Cl)cc3)CC2)c2c([nH]c3cc(OC)ccc23)[C@@H]1CO,·,2,0,·,·
Cc1ccc(S(=O)(=O)Nc2ccc3c(c2)C(=O)N([C@@H](C)CO)C[C@H](C)[C@@H](CN(C)Cc2ccc(C(=O)O)cc2)OCCCC[C@H](C)O3)cc1,·,1,25,·,-11[16.7 µM]
COc1cc(C(=O)Nc2ccc3c(c2)OCCO3)ccc1OC(F)F,98*,·,20,0,-130
CC(C)Cc1cc(C(=O)Nc2ccc3c(c2)OCO3)no1,58,-3,·,58*,-184
Cc1ccc(-n2nc(-c3ccccc3)cc2Nc2ccccc2N)cc1,11,-2,15,-7,9
C[C@@H]1CN([C@@H](C)CO)C(=O)c2cc(NS(=O)(=O)c3ccc(Cl)cc3)ccc2O[C@@H](C)CCCCO[C@@H]1CN(C)Cc1ccccc1,·,6,-29,·,-1[16.7 µM]
COCCNC(=O)C[C@H]1CC[C@@H]2[C@H](COc3ccc(NC(C)=O)cc3C(=O)N2C)O1,·,0,-6,·,-4[16.7 µM]
Cn1cnc([N+](=O)[O-])c1S(=O)(=O)Oc1ccccc1,-36,2,54*,-3,-25
O=C(COC(=O)c1cccs1)c1ccccc1,34,·,·,·,·
CO[C@@H](CN(C)S(=O)(=O)c1ccc(C)cc1)[C@H](C)CN([C@H](C)CO)S(=O)(=O)c1cccc(Cl)c1,·,15*,-17,·,·
O=C(Nc1ccc2c(c1)OCO2)N[C@H]1CC[C@H](CCNC(=O)C2CC2)O[C@@H]1CO,·,-2,0,·,-7[16.7 µM]
COc1cc2ccccc2cc1C(=O)Nc1ccc(C)cn1,35,5,24,35*,-103
COCCn1c(SCC(=O)NC(=O)NC(C)(C)C)nc2ccccc21,7,·,-17,·,123*
O=C([C@H]1[C@H](CO)[C@H]2Cn3c(ccc(-c4cccnc4)c3=O)[C@H]2N1CC1CC1)N1CCCCC1,·,-3,-7,·,·
CC(C)(C)c1nnc(NC(=O)c2ccc3c(c2)OCO3)s1,121*,0,25,?,-48
Cc1cccc(S(=O)(=O)N2C[C@H]3[C@@H](c4ccccc42)[C@H](CO)N3CC2CCOCC2)c1,·,-1,-1,·,·
O=C(CSc1n[nH]c(=O)n1C1CC1)c1ccc2c(c1)OCCO2,·,0,15,38*,-15
Cc1cc(C(=O)COC(=O)c2cccc(S(=O)(=O)N(C)C)c2)c(C)n1CC1CCCO1 (stereo not given),?,-1,-16,37*,0
SMILES,MITF act,CFTR F508del cor,GSIS activator,Wnt bcat act,HIV Env fusion
COCCNc1ncnc2c1ncn2[C@H]1CN(Cc2cc(OC)c(OC)c(OC)c2)C[C@@H](CO)O1,·,0,·,3,12
O=C(COC(=O)Cc1ccsc1)Nc1cccc(F)c1,-4,16*,9,5,·
COc1ccc2c3c([nH]c2c1)[C@@H](CO)N(C(=O)c1ccccn1)CC31CN(C(=O)C2CC2)C1,·,-1,18,·,·
Cc1nc(-c2ccc(NC(=O)c3ccco3)cc2)cs1,-70,0,9,-9,28
Nc1cccc(C#Cc2ccc3c(=O)c4ccccc4oc3c2)c1,132*,1,·,-2,-179
C=C[C@@]1(C)CC(=O)[C@]2(O)[C@@]3(C)[C@@H](O)CCC(C)(C)[C@@H]3[C@H](OC(C)=O)[C@H](O)[C@@]2(C)O1,·,8,85*,-1,·

# Screening data as filed in PubChem BioAssay.
